Assay [1] is described as follows: Quantitative High-Throughput drug screen in 47 multiple myeloma cell lines against the NCATS MIPE library collection: OCIMY1_PLB cell viability assay (AID 1918979). Note: series mostly up to about 46 µM; nearly all actives have a fitted effect of over 35% in size. In a few lines:
(§1)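 Myeloma cells (500/well) treated with MIPE 4.0 compounds for 48 h at 37 °C, 5% CO2. Viability read as ATP via CellTiter-Glo luminescence after 5 min at RT; DMSO-only wells = 100%, media-only = 0% viability.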

A short description of assay [2]: Quantitative High-Throughput drug screen in 47 multiple myeloma cell lines against the NCATS MIPE library collection: LP1_DSMZ cell viability assay (AID 1918982). Note: nearly all actives have a fitted effect of over 35% in size. In a few lines: as §1
Assay [3] in a line: Quantitative High-Throughput drug screen in 47 multiple myeloma cell lines against the NCATS MIPE library collection: MM1S_ATCC cell viability assay (AID 1918980). Note: potency is the fitted concentration of half-maximal effect; nearly all actives have a fitted effect of over 45% in size. In a few lines:
as §1

A short description of assay [4]: Quantitative High-Throughput drug screen in 47 multiple myeloma cell lines against the NCATS MIPE library collection: MM1R_ATCC cell viability assay (AID 1918981). Note: nearly all actives have a fitted effect of over 35% in size. In a few lines: as §1
The nature of assay [5]: Quantitative High-Throughput drug screen in 47 multiple myeloma cell lines against the NCATS MIPE library collection: KMS28PE_JCRB cell viability assay (AID 1918983). Note: nearly all actives have a fitted effect of over 35% in size. In outline:
as §1

A short description of assay [6]: Quantitative High-Throughput drug screen in 47 multiple myeloma cell lines against the NCATS MIPE library collection: KMS34_JCRB cell viability assay (AID 1918985). Note: nearly all actives have a fitted effect of over 40% in size. In a few lines: as §1
A short description of assay [7]: Quantitative High-Throughput drug screen in 47 multiple myeloma cell lines against the NCATS MIPE library collection: L363_DSMZ cell viability assay (AID 1918984). Note: nearly all actives have a fitted effect of over 40% in size. Note: potency is the fitted concentration of half-maximal effect. In outline: as §1

The values that follow come from PubChem BioAssay (NCATS).

Inconclusive results are not listed. Calls of active or inactive are those of the source. Calls come from the whole dose curve; as a rule, active = well fitted cell-killing curve with a large enough effect; inconclusive = small, poorly fitted or top-dose-only effect, or effect the other way; inactive = no such curve, though single readings can be large or run the other way.

With `O=C(O)c1ccc(-c2c[nH]c3ncc(-c4ccccc4)cc23)cc1C1CCCC1`, the Potency entry in assay [1] and in assay [2] was “inactive” in each case.

Take `CC1(C)Cc2c(sc(NC(=S)NC(=O)c3ccccc3)c2C(=O)O)CO1`: in assay [3], the Potency was 18.7 µM (active). Besides, the Potency result in assay [4], in assay [2], in assay [5] and in assay [6] was “inactive” each time.

With `NC1=N[C@@]2(c3cc(NC(=O)c4ccc(F)cn4)ccc3F)COC[C@@H]2CS1`, the Potency entry in assay [1] and in assay [5] was “inactive” in each case. Moreover, the Potency in assay [7] was 0.418 µM (active).

As to `CO[C@H]1C[C@@H]2CC[C@@H](C)[C@@](O)(O2)C(=O)C(=O)N2CCCC[C@@H]2C(=O)O[C@H]([C@@H](C)C[C@@H]2CC[C@H](O)[C@H](OC)C2)CC(=O)[C@H](C)C=C(C)[C@@H](O)[C@@H](OC)C(=O)[C@H](C)C[C@H](C)C=CC=CC=C1C`, the Potency entry in assay [4], in assay [2], in assay [5] and in assay [7] was “inactive” in each case.
